Results taken from article PMC4336329 (PLoS ONE, 2015).
Hit rate of the full screen: of about 310,000 compounds, about 14,000 (4.5%) showed an effect of 50% or more. Effects have a minus sign here. Many of the other results were omitted from the sample, so strong results are more common in it than they were.

target: human ether-à-go-go-related gene (hERG) potassium channel (human, UniProt Q12809); experiment: primary screen, population patch clamp on CHO cells stably expressing hERG; higher = less effect of the substance
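Note: peak tail current of the secondary pulse compared with the same well before compound.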

Sequence of human ether-à-go-go-related gene (hERG) potassium channel (Q12809 whole entry, looked up): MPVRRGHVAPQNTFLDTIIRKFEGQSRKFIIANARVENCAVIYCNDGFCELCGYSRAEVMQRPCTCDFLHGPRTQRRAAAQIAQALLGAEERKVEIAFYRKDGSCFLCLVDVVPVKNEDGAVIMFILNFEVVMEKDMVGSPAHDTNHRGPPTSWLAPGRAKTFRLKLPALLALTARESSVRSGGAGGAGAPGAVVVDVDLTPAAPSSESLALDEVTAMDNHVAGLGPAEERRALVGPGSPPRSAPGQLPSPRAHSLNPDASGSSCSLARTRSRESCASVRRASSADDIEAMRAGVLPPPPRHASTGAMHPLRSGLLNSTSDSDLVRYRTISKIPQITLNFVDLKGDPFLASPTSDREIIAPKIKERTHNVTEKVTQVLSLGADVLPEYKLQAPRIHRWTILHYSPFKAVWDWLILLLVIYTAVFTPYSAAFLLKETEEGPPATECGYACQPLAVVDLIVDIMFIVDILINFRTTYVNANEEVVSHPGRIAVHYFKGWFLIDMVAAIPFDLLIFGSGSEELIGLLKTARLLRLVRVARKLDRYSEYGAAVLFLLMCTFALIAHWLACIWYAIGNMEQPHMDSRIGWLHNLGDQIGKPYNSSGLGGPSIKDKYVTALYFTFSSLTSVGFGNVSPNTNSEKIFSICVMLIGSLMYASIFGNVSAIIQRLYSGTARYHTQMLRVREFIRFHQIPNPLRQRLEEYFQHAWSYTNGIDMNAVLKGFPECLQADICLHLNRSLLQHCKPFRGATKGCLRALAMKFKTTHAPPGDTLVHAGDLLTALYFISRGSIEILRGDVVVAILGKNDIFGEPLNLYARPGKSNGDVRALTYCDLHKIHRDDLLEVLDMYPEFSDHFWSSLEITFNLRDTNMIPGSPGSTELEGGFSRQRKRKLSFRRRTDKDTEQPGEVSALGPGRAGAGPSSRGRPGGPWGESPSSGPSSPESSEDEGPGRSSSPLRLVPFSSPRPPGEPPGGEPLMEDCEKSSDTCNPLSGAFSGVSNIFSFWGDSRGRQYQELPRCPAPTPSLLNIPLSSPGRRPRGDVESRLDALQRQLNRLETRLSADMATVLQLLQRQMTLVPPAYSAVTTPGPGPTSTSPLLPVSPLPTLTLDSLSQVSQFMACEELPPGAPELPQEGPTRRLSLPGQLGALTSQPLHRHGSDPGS

Row | Compound | hERG current change (%, negative = inhibition) at 10uM
1 | COc1ccccc1OCC(=O)Nc1ccc2c(c1)C(=O)N(CC1CCCO1)C2=O (stereo not drawn) | -19.3%
2 | O=C(C[n+]1ccc(C(=O)c2ccccc2)cc1)Nc1ccc(C(F)(F)F)cc1.[Cl-] | -11.6%
3 | CC(=O)c1c2c3c(cccc3n(C)c1=O)C(=O)c1ccccc1-2 | -1.1%
4 | CC(C)C(=O)Nc1ncc(Cc2ccc(Cl)cc2)s1 | 6.53%
5 | Cc1ccc(O)c(CNCCNCc2cc(C)ccc2O)c1 | -11.9%
6 | C/C(O)=C/c1nc2ccccc2[nH]c1=O | -5.26%
7 | COc1ccc(S(=O)(=O)N2CCOCC2)cc1NC(=O)COc1ccccc1 | -40.5%
8 | CCOc1ccc(NC(=O)CSc2nncn2C)cc1 | 18.7%
9 | CC(=O)NC(Cc1ccc(F)c(F)c1)C(=O)NC1CCN(C(=O)c2ccc(Cl)cc2)CC1 (stereo not drawn) | -56.9%
10 | COc1ccc(C(=O)C23CN4CN(CN(C4)C2)C3)cc1 | 4.01%
11 | COc1ccccc1C(=O)NCC(=O)NCCC(c1ccccc1)c1ccccc1 | -64.4%
12 | Cc1cccc2cc(-c3nc4c(C)cccn4c3NCc3ccco3)c(=O)[nH]c12 | -11.5%
13 | O=C(c1cccc(C(F)(F)F)c1)N1CCC(O)(CS(=O)(=O)Cc2ccccc2Cl)CC1 | -8.87%
14 | COc1ccccc1C/C(N)=N/OC(=O)COc1ccc(C)cc1C | 17.4%
15 | COc1ccc(/C(C)=N/Nc2nc3ccccc3n3cnnc23)cc1OC | -19.4%
16 | O=C(c1cccc(C(F)(F)F)c1)C1CCCN(C(=O)C2CCOCC2)C1 (stereo not drawn) | -51.3%
17 | CCN(C(=O)c1ccccc1F)c1nc(-c2ccc(OC)cc2)cs1 | 22.8%
18 | Brc1ccc(CN2CCCCCC2)cc1 | -30.3%
19 | COc1cccc2c1OCC([C@@H]1C[C@H]3CN(Cc4cccc(Cl)c4)C(=O)[C@]34CCCN14)=C2 | -45.2%
20 | O=C(NCc1ccccc1)c1cccc(COc2ccc(Cl)cc2)c1 | 5.77%
21 | O=c1c2c(nc3nc(NCc4ccc(Cl)cc4)[nH]n13)CCC2 | 23.2%
22 | CCOC(=O)C1CCN(C(=O)C2CCN(c3nnc(-n4cccc4)s3)CC2)CC1 | -62.5%
23 | O=C(NCc1ccco1)c1cc([N+](=O)[O-])ccc1N1CCOCC1 | -25.4%
24 | Cc1cccc(OCC(=O)N2CCN(Cc3cccnc3)CC2)c1.O=C(O)C(=O)O | -3.95%
